Laboratory results taken from the supplement of paper PMC3334620.
The full ranking holds about 33,000 sequences; the median of “E-score (-0.5 to 0.5)” is about -0.054, and the highest 2% start at about 0.39. This excerpt belongs to a sample that is enriched for the highest values.

The sequences below were run against Ylr278c (UniProt Q05854) (assay: PBM E-score (8-mer binding enrichment) (E-score (-0.5 to 0.5)); higher = stronger / more preferred TF binding). Details: protein concentration: 200 nM; construct: GST-DNA-binding domain.
Chain of UniProt Q05854 (Q05854 whole entry, the tested form may be a part): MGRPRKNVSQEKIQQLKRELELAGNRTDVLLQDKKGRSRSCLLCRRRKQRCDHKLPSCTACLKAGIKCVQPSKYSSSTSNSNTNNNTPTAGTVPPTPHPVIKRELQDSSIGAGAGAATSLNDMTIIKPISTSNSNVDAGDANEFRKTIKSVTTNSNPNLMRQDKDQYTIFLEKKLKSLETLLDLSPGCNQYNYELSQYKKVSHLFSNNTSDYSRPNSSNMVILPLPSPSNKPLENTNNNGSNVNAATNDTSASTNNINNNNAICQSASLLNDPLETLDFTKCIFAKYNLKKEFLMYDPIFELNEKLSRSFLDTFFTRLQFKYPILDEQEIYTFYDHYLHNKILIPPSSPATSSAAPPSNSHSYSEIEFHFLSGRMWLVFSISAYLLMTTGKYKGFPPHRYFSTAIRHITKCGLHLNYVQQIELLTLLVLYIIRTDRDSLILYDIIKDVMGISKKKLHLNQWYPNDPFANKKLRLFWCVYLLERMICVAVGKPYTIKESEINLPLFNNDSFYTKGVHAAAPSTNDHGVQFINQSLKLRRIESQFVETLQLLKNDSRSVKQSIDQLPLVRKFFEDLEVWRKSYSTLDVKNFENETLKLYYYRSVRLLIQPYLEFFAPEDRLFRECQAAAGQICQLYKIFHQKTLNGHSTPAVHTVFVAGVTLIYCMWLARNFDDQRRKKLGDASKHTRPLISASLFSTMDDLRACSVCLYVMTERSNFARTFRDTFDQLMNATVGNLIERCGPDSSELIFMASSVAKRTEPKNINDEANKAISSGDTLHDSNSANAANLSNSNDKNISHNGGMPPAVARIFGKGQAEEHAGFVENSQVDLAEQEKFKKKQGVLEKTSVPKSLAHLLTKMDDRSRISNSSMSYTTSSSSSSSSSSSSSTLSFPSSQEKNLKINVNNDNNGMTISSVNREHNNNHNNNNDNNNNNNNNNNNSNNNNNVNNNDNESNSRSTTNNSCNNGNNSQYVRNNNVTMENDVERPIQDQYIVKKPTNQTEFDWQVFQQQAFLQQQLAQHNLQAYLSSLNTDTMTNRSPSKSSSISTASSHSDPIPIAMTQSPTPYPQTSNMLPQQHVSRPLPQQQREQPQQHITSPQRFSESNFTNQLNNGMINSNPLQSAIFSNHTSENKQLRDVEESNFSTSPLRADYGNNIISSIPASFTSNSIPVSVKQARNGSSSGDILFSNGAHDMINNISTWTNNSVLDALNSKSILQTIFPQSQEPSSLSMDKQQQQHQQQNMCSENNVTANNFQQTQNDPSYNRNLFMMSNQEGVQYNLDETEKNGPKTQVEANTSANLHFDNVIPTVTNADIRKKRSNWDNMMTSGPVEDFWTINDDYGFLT
Protocol: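 Universal 'all 10-mer' protein binding microarrays (Agilent AMADID 015681) probed with GST-tagged S. cerevisiae TFs (full-length or DBD) made by in vitro transcription/translation (PURExpress), about 100-200 nM. Bound TF was detected with fluorescent anti-GST. Each ungapped 8-mer (which stands for itself and its reverse complement) is scored by the PBM enrichment score (E-score), a modified Wilcoxon-Mann-Whitney statistic from -0.5 to +0.5, computed with the Universal PBM Analysis Suite. Scale: above 0.35 generally sequence-specific binding.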

Sequence | PBM E-score
GACTAAAC | -0.0103
AGCTAGTA | -0.114
CCAACAAA | -0.142
ACCCGGTG | 0.277
GACCTCCA | 0.0669
CAGGAGCG | -0.00543
CGAGACCG | 0.233
CACTCCTC | 0.0388
CCCACTGA | -0.155
GCTGAACA | -0.153
GTCCCCGA | 0.217
CTCCGCGC | 0.429
ACCAAGAG | -0.29
CGTTCGGA | 0.41
TAATCGAA | -0.0147
ACGGAGAC | 0.39
ACAAACTC | 0.155
CCTCCAAG | -0.202
CCGCCCGG | 0.402
GCGGAGAC | 0.4
GGGAGTCA | -0.00639
ATATTCCG | 0.43
CGTCCAAA | 0.14

Sequence | PBM E-score
CGGCCGTA | 0.225
AAATCGGT | 0.148
AGGCCGTA | 0.0868
GTTTCGTA | 0.0178
CAACTTAG | 0.0176
ACACTCCG | 0.398
CCCTCAGC | -0.0523
AGTCCAAA | -0.107
GTTTCGCA | -0.0936
CCCTCCTA | -0.107
ATCTGTGC | -0.167
ATCCTCCC | 0.0358
CAGGGCCG | 0.181
GACGGCGC | 0.169
CGGATATA | 0.393
ACTGCTCT | -0.15
CCGCCGGC | 0.41
AGCGCTCC | 0.0243
GCCCTCAC | -0.226
AGGAGCAC | -0.0853
CTCCGTTA | 0.347
AGGAGCAG | -0.00465
CCGAGTAG | 0.197

Sequence | PBM E-score
GTCCCAGA | -0.235
ATTCCAGC | -0.104
CGTAAGGC | -0.161
AGGCTCCA | -0.133
CAGAGAAG | -0.15
TAAGGAAA | -0.131
ATCTGTGG | -0.141
CTGAGTCC | 0.00022
CACCGGAC | 0.439
CTTCGGGC | 0.0457
ACTCCGGG | 0.481
CTCCGAGC | 0.439
CCGGAAGG | 0.387
AAACAACA | -0.119
CCGGAGCA | 0.473
ATCAGAGC | -0.0306
ATCAGGAG | -0.02
CCCAGTCA | -0.242
CGGACAAC | 0.389
CACGTCAC | -0.147
AATTCGGA | 0.449
CAGGAAAA | 0.00343
ACGATCCG | 0.283

Sequence | PBM E-score
CCGCCGGA | 0.462
AACCTCAT | -0.143
ACCGGAAG | 0.388
ACAACCGT | -0.251
ACGCTCTG | -0.251
CCCCGTGC | 0.295
CTCCGCAA | 0.409
CGGAGGCA | 0.34
GACAGGGC | -0.0701
ACCGGCGA | 0.379
AAATATCT | 0.00279
ATAAGACC | 0.0726
CTGTCGAA | -0.289
CCCTTTCG | 0.116
ACCCGGGG | 0.246
CGACGGAG | 0.421
GTGGAGCA | -0.158
AAATCCCA | -0.101
AAACACCT | -0.135
ACCAGGGC | -0.178
GTCCCTAA | -0.0663
CGGACAAG | 0.383
ACTACTTA | -0.0798

Sequence | PBM E-score
AGCGGAAA | 0.358
ATTGGCCC | -0.211
GCTTGGCA | -0.34
AATCCGGG | 0.417
ACGGGACC | 0.0315
CTGAGGCC | 0.115
AGCTTACG | -0.143
CCCGCCGG | 0.384
GTAAATGA | 0.024
TGGAGCCA | -0.194
AATTCGGC | 0.157
GTCTTACA | -0.252
ACGGAATA | 0.357
ACCCAAGT | -0.215
GGGGAGAA | 0.0935
CGACTATA | -0.0135
AACTCGGT | 0.00153
ACCGATAA | 0.269
CCGGGAAG | 0.334
AGGTAACG | -0.0647
ATTTCGTA | -0.062
AGTCCGTC | 0.381
TAAGGGCA | -0.144
